The record followed here is publication PMC7819943, “Rice protein-binding microarrays: a tool to detect cis-acting elements near promoter regions in rice”.

Whole data set: some 35,000 sequences, median “fluorescence intensity (a.u.)” near 10,000, cut for the highest 2% near 52,000. The sample as a whole holds a higher share of the highest values than the screen did.

This experiment addresses T1, OsWOX13 (Oryza sativa, UniProt Q5QMM3 1-267).
T1 sequence: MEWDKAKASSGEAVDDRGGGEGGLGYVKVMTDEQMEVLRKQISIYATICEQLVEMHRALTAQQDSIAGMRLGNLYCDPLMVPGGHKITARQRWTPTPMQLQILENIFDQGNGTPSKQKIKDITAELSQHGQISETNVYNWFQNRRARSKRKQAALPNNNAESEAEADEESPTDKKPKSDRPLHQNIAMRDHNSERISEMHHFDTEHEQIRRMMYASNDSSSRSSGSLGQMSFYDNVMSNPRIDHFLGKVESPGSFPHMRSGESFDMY
Briefly: protein-binding microarray (RPBM); PBS, 2% BSA, 51.3 ng/ul salmon testes DNA, 50 uM zinc acetate, 200 nM TF, 25 C, 1 h; high values mean tight binding. The settings on record: protein: recombinant; tags: N-terminal polyhistidine and DsRed monomer fusion (pET32a); label: CyDye5-dUTP incorporated in the synthesized complementary strand; 3' TTTTT single-stranded linker to array surface; dsDNA, one strand shown. The method, boiled down: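 The binding signal is fluorescence intensity per array feature (arbitrary units). Readings came from an Axon 4000B scanner after a washed, 2% BSA-blocked, double-stranded custom Agilent array had been incubated for 1 h at 25 °C with 200 nM protein and 50 µM zinc acetate. The protein was a Ni–NTA-purified transcription factor fused N-terminally to polyhistidine and DsRed, expressed in E. coli BL21-CodonPlus.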
On to “AAAATAACTAATTGCACAGATTGTGACTAATTTGCGAGACCGGAGTCACCTAGTGCAG”, for which the binding signal was 34900 fluorescence intensity (a.u.).
As to “ATTAAATTTTAAAATTTAATTTTAAATTGATTTTGATATTCGGAGTCACCTAGTGCAG”, the binding signal is 42600 fluorescence intensity (a.u.).
As for “TATGTAATTATTATTTATTTTATTGTGATTTGATTCATCACGGAGTCACCTAGTGCAG”, the binding signal was 31400 fluorescence intensity (a.u.).
Consider “TTTGATAAAATCATAGATGTAGATTTTAATGTGATCTGAGCGGAGTCACCTAGTGCAG”, for which the binding signal is 6270 fluorescence intensity (a.u.).
With “AAAATTTAAATTTTCAGGCTTAAATTTGAAATTGATTTTACGGAGTCACCTAGTGCAG”, the binding signal was 7780 fluorescence intensity (a.u.).
Take “CCAATTGGAATGCATTGTCTATTTGTTGTCTAGATCTCTCCGGAGTCACCTAGTGCAG”: the binding signal was 3760 fluorescence intensity (a.u.).
As for “CTCCTAATTTAGTCACTTATGGAGCTCTGATAGCTGGATGCGGAGTCACCTAGTGCAG”, the binding signal is 14200 fluorescence intensity (a.u.).
“CACCAGTGATCTTATAATTGTAAATTTTGATCCAAGATTCCGGAGTCACCTAGTGCAG”: the binding signal is 3800 fluorescence intensity (a.u.).
For the sequence “ATTAATTGGTCGTGTATTAGCAAACGATATATATATCGGTCGGAGTCACCTAGTGCAG”, the binding signal was 50500 fluorescence intensity (a.u.).
Turning to “TTAGATTGGTTATAGATGAATTGGAGCTAGTAGTGGGTTGCGGAGTCACCTAGTGCAG”, the binding signal was 56200 fluorescence intensity (a.u.).
For “GCAAATTGATAATTGAAACAGAATTCAGTCGTTTGTACAGCGGAGTCACCTAGTGCAG”, the binding signal was 62700 fluorescence intensity (a.u.).
Take “TTATGATTTAATTAGCGATTAATTATCCTAATTAGTGATTCGGAGTCACCTAGTGCAG”: the binding signal is 62200 fluorescence intensity (a.u.).
With “TATGATTGGCATGGCCTGAATGGATGGATGAATTTTGGATCGGAGTCACCTAGTGCAG” the figure was 58500 fluorescence intensity (a.u.).
With “AAAGTTTGGATTTTGATTGAAATTGAAGATGATGTGACTGCGGAGTCACCTAGTGCAG” the figure was 26700 fluorescence intensity (a.u.); with “TGTTTTGATTGTTTCTTATTACTCCCTCCGATTATAAATACGGAGTCACCTAGTGCAG”, 25500 fluorescence intensity (a.u.).
As for “ATGTCGACATACGTAATTAATGTACACTCAGAACATGTCGCGGAGTCACCTAGTGCAG”, the binding signal was 4870 fluorescence intensity (a.u.).
With “TGGCTCTGATCCATCAATTAGGATTTGCCAGTGCCTCTCCCGGAGTCACCTAGTGCAG”, the binding signal is 5390 fluorescence intensity (a.u.).
For the sequence “CACTTCTGTACTTGGCGTGATTGGGCCGCGGACCGGTAGACGGAGTCACCTAGTGCAG”, the binding signal was 3750 fluorescence intensity (a.u.).
In the case of “TCCAGTGATTAATCTCTTCTCCATCTCTGCCCTGCACCCTCGGAGTCACCTAGTGCAG”, the binding signal was 21400 fluorescence intensity (a.u.).
With “ATGATTGTGATTTATATTTTGAAATAAAGAGAGTAGTAATCGGAGTCACCTAGTGCAG” the figure was 50500 fluorescence intensity (a.u.).
Consider “ATATGATTAATATTTTATGCGATTAATATTTTATGCGTGACGGAGTCACCTAGTGCAG”, for which the binding signal was 41400 fluorescence intensity (a.u.).
As to “CGTTAATCGTTGTGATTGATGTCGGATATGTTTGCCACCACGGAGTCACCTAGTGCAG”, the binding signal is 58600 fluorescence intensity (a.u.).
With “AATCAAATCATCTCATCAAAGTCCAATCCCGCTAGCTCCACGGAGTCACCTAGTGCAG” the figure was 9000 fluorescence intensity (a.u.); with “CTGATTTGACTGAATGAATGAATTAATTAATGAGATGTATCGGAGTCACCTAGTGCAG”, 61600 fluorescence intensity (a.u.); with “ATAATGTCAAATTTCGTTCCATTGTGAAGAAATTTTGCCACGGAGTCACCTAGTGCAG”, 3410 fluorescence intensity (a.u.).
With “GCAGATTAGTCGTTAGTGGTGACAGAAACGGCAAAAGTGGCGGAGTCACCTAGTGCAG” the figure was 6220 fluorescence intensity (a.u.).
With “CCTGTTAAATTGATCTGCCCTGATTAATTGACCCACCGACCGGAGTCACCTAGTGCAG” the figure was 38100 fluorescence intensity (a.u.); with “ACACATAATGTAATCTATTTTGATATAACCAAAAGCTGTTCGGAGTCACCTAGTGCAG”, 7540 fluorescence intensity (a.u.); with “CAAATTGAAGAGGATGCATGAATTGGATTTGCAGGAGAAGCGGAGTCACCTAGTGCAG”, 5250 fluorescence intensity (a.u.).
Take “TTAATTTACCGGATTCAATATTCCATATTTAGAAGTCACCCGGAGTCACCTAGTGCAG”: the binding signal is 3350 fluorescence intensity (a.u.).
With “GACAGGATTATCACCTATTTGTCAACAGTTCACCAGGAGCCGGAGTCACCTAGTGCAG” the figure was 3360 fluorescence intensity (a.u.).
With “TATTGATTGGTTCAGATGGAGACATGTGCAACTTCGTGCTCGGAGTCACCTAGTGCAG” the figure was 61700 fluorescence intensity (a.u.).
For the sequence “TGATTTCATGATTGATAGCTACATATCTTAGTTTCACACCCGGAGTCACCTAGTGCAG”, the binding signal was 40200 fluorescence intensity (a.u.).
With “GTAGGAACACTAATTAATCACTCATTGATATGTGTAATCCCGGAGTCACCTAGTGCAG” the figure was 14700 fluorescence intensity (a.u.); with “ACATATCTTAAGATTGATGAAGTCACCACGAACGCCTCGCCGGAGTCACCTAGTGCAG”, 11700 fluorescence intensity (a.u.).
As to “AGCTCTATAATTTTACAATTTAAAATTATATTATATAAAGCGGAGTCACCTAGTGCAG”, the binding signal is 20400 fluorescence intensity (a.u.).
Consider “GCTACAATAATTAATCAATTAATTAAATTAAATTAAGTGGCGGAGTCACCTAGTGCAG”, for which the binding signal is 55300 fluorescence intensity (a.u.).
For the sequence “GATCGAATTGGTAAATCAAATGTCTCTAAATTCTCTCCATCGGAGTCACCTAGTGCAG”, the binding signal is 4550 fluorescence intensity (a.u.).
With “ACCCCGAGCTGATTATCTCTGAACGTACGATCAAGCCGTCCGGAGTCACCTAGTGCAG” the figure was 6180 fluorescence intensity (a.u.); with “GATTATAAATTACAAGTGTTAATTTGATGAATTTTGTTATCGGAGTCACCTAGTGCAG”, 19500 fluorescence intensity (a.u.); with “ACTGATAGAATTAGCTCTATGCATAATGCATGGCTGTCTCCGGAGTCACCTAGTGCAG”, 34300 fluorescence intensity (a.u.).
With “TAAAACTATTTAATTACCAAACTATTCACGTGATGAGATGCGGAGTCACCTAGTGCAG” the figure was 14900 fluorescence intensity (a.u.); with “TTTAATTAATTGTAGGACAAGATAGCAAACGTGTGGCTACCGGAGTCACCTAGTGCAG”, 59900 fluorescence intensity (a.u.); with “ACGGGGTTGCGGTAATTTTAATTGGGCCGAAATGTGATTCCGGAGTCACCTAGTGCAG”, 4130 fluorescence intensity (a.u.).
Consider “AGATAATTGTGAAATAATTATATTGCGATTTGATAAAGTACGGAGTCACCTAGTGCAG”, for which the binding signal was 14700 fluorescence intensity (a.u.).
With “TCTCATACAATCAACAACCTTAAACACATCAGCTCTAGTACGGAGTCACCTAGTGCAG”, the binding signal was 4160 fluorescence intensity (a.u.).
With “GGTTGTTAGCACATGATTAATTGTATTAAAACAACTTAAACGGAGTCACCTAGTGCAG” the figure was 3580 fluorescence intensity (a.u.).
